Experimental data from PubChem BioAssay AID743279 (National Center for Advancing Translational Sciences (NCATS), 2014).
In all, about 360,000 compounds went through this assay and about 17,000 (4.7%) were called active. Another 5% or so got no clear call; they are omitted. Cut-off read from the data, not from the text of the source: active = activity change below about -50%; inconclusive = mostly about -30% to -49%; inactive = weaker than that. The full list was thinned out, with actives kept by preference.

Experiment: qHTS for Inhibitors of Inflammasome Signaling: IL-1-beta AlphaLISA Primary Screen
Settings: THP-1 LPS/ATP IL-1B secretion, 16 h; at 57.5 µM, stronger effect = lower value
In short: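 Secreted IL-1B measured by AlphaLISA bead assay after 16 h compound exposure of THP-1 cells; compounds (final up to 57.5 uM) added 1 h before LPS (250 ng/mL) and ATP (1.25 mM) stimulation; lower signal means less secretion.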
% is set by controls: 0 for no effect and ±100 for the full control effect.

Structure (SMILES) | activity change
O=C(O)c1ccc(NC(=O)c2cn(-c3ccccc3)nc2-c2ccc(Cl)cc2)cc1 | -53.3% (active)
CCC(C)(C)n1nnnc1C(c1cccs1)N1CCN(c2nc3ccccc3s2)CC1 (configuration not stated) | -62.8% (active)
Cc1ccc(F)c(S(=O)(=O)NC(=O)C2(C)CCN2C(=O)CCc2cccs2)c1 (configuration not stated) | 0.428% (inactive)
Cc1cccc(C(=O)C(O)(c2ccccc2)C2CCCCC2=O)c1 (configuration not stated) | 16.6% (inactive)
COc1cccc(/C(C)=N/Nc2ncc(Cl)cc2Cl)c1 | -80.6% (active)
Cc1ccc(C(=O)NCCc2nnc(SCC(=O)Nc3cccc(C(=O)O)c3)n2C)cc1 | 3.07% (inactive)
CCCCN(C=O)c1c(CC)nc2c(OCc3ccccc3C(=O)OC)cccn12 | 0% (inactive)
COc1ccc(-c2cc(NC=O)c3ncc(-c4cccc(C(=O)N(C)C)c4)n3c2)c(OC)c1 | 47.4% (inactive)
Cc1ccc(C(=O)N2CCCC(c3ccccc3)=N2)cc1 | -5.32% (inactive)
COc1ccc(/C=N/NC(=O)CNC(=O)c2ccc(S(=O)(=O)N3CCCC3)cc2)c(OC)c1 | 16.6% (inactive)
Cc1cc(C)nc(-n2ncc3c2CC(c2ccc(C(C)C)cc2)CC3=O)n1 (configuration not stated) | -85.9% (active)
CCNC(=O)C1(C)CCCN(C(=O)c2c(C)noc2C)C1 (configuration not stated) | 25% (inactive)
Cc1nc(N2CCN(c3ccccn3)CC2)c2c(C)c(C(=O)Nc3ccc(F)cc3)sc2n1 | -76.8% (active)
COc1cc(C(O)c2nc(-c3cccc(C(=O)O)c3)cs2)ccc1F (configuration not stated) | 1.15% (inactive)
COc1ccc(-c2csc3nc(-c4ccccc4F)oc(=O)c23)cc1OC | -84.4% (active)
CCCCOc1ccc(Cl)cc1CSc1nncn1N | -10.2% (inactive)
O=C(NC(=S)NC1CCCCC1)c1ccc(Cl)cc1 | -21% (inactive)
Cc1ccc(C(=O)CN2C(=O)NC3(CCc4ccccc43)C2=O)c(C)c1 (configuration not stated) | -6.4% (inactive)
Fc1ccc2[nH]c3c(N4CCN(Cc5ccc6c(c5)OCO6)CC4)ncnc3c2c1 | -94.7% (active)
COC(=O)c1ccccc1NC(=O)Cc1ccccc1OC | 7.67% (inactive)
Cc1ccc(SC(CC(=O)c2ccc(C(C)(C)C)cc2)C(=O)O)cc1 (configuration not stated) | -93.8% (active)
[O-][n+]1onc2c1CCc1[nH]c(-c3ccccc3)nc1-2 | -66.3% (active)

Structure (SMILES) | activity change
CN(C)c1ccc(/C=N/NC(=O)C(O)c2ccc(Br)cc2)cc1 (configuration not stated) | -3.94% (inactive)
O=C(Cn1cc(C(F)(F)F)ccc1=O)N/N=C/c1ccc(Cl)cc1Cl | 0% (inactive)
S=C(NN=Cc1ccccn1)Nc1ccccn1 | 68.2% (inactive)
Cc1cccc(C2c3c(n(C)c(=O)n(C)c3=O)N=C3c4ccccc4C(=O)C32)c1 (configuration not stated) | 13.5% (inactive)
Cc1ccc2cccc(OCCCOc3ccccc3CO)c2n1 | -5.38% (inactive)
O=C(Nc1ccncc1)c1c(F)cccc1F | -66.7% (active)
COc1ccc2nc(C)cc(Nc3cccc(C(=O)O)c3)c2c1 | 10.8% (inactive)
CCN1CCN(C(=O)CCN2C(=O)c3ccccc3C2=O)CC1 | 15.8% (inactive)
O=C(N/N=C\c1cc2c(cc1Cl)OCO2)c1ccc(Br)s1 | 7.39% (inactive)
CC(C(=O)NCC1CCCCC1)N(C)Cc1cccc(Cl)c1 (configuration not stated) | -16.9% (inactive)
NC(=O)C1(Nc2ccc(-c3ccccc3)cc2)CCCC1 | 3.69% (inactive)
O=C1c2ccccc2-c2ccccc2NC1O (configuration not stated) | 7.09% (inactive)
CC(=O)Nc1ccc(NC(=O)C(C)OC(=O)c2ccccc2C(=O)c2ccc(Cl)c([N+](=O)[O-])c2)cc1 (configuration not stated) | -108% (active)
CN(c1ccc(OCC(=O)NC2=NCCS2)cc1)S(=O)(=O)c1ccc(F)cc1 | 12% (inactive)
O=C1N=C(N2CCOCC2)S/C1=C\C=C/c1ccccc1 | -18% (inactive)
CS(=O)(=O)c1sc2nc(-c3ccccc3)cc(-c3ccccc3)c2c1N | -67.8% (active)
O=C(Nc1ccn(CCCNCc2ccc3[nH]ccc3c2)c(=O)n1)OCc1ccccc1 | -20.2% (inactive)
CC12CCCCC1=CC(=O)CC2 (configuration not stated) | 13.3% (inactive)
CCn1c(C)cc(=O)cc1-c1ccc(Cl)cc1 | 12.5% (inactive)
O=C(COc1ccc(Br)cc1F)NCC1(N2CCCCC2)CCCCC1 | -9.53% (inactive)
CC(C)C1CC2=C(C(=O)OC(C)(C)O2)C(c2ccc(F)cc2)O1 (configuration not stated) | 43.5% (inactive)
COc1ccc(NS(=O)(=O)c2ccc(F)cc2F)cn1 | 0.798% (inactive)

Structure (SMILES) | activity change
COc1cc(Cn2c3ccc(NC(=O)CC(C)c4ccccc4)cc3c(=O)n2C)ccc1F (configuration not stated) | -18% (inactive)
COCCCN1C(=O)C(CC(=O)NCc2cccs2)CC(C(=O)N2CCOCC2)=C1C (configuration not stated) | -1.75% (inactive)
CCCCn1nnnc1C(c1ccccc1)N1CCN(c2ccccc2OC)CC1 (configuration not stated) | -1.89% (inactive)
CCc1nc2ccc(C(=O)Nc3ccc(OC)c(OC)c3)cn2c1N(C)C(=O)c1cccc(OC)c1 | -8.18% (inactive)
COc1cccc(CNc2nc(NCc3cccs3)nc3ccsc23)c1 | -4.63% (inactive)
N#Cc1cccc(NC(=O)c2cc(C3CCCCN3C(=O)CCc3ccccc3)on2)c1 (configuration not stated) | -18% (inactive)
O=C(N/N=C\c1ccc(Br)cc1)c1ccc(Cn2cccn2)o1 | -3.71% (inactive)
CS(=O)(=O)N1CCCC(C(=O)Nc2ccccc2C(F)(F)F)C1 (configuration not stated) | 8.14% (inactive)
COc1ccc(CCOC2OC(CO)C(OC(=O)/C=C/c3ccc(O)c(OC)c3)C(O[C@H]3O[C@@H](C)[C@H](O)[C@@H](O)[C@H]3O)C2O)cc1O (some centres not stated) | 12.4% (inactive)
COc1cccc(C(NC(C)=O)c2nc(-c3ccccc3OC)cs2)c1 (configuration not stated) | 9.34% (inactive)
COc1ccc(NC(=O)COC(=O)C2COc3ccccc3O2)cc1 (configuration not stated) | 8.76% (inactive)
CCCC(C(=O)OCCN(CC)CC)(c1ccccc1)c1ccccc1 | -14.1% (inactive)
CC(C)c1csc(CN2CCC(CO)(Cc3ccccc3)CC2)n1 | -21.7% (inactive)
CC(=O)Nc1cc(-c2ccc(N3CCN(C)CC3)cc2)cn2c(-c3cccc(C(=O)N(C)C)c3)cnc12 | -6.52% (inactive)
COC(=O)C[C@@H]1C=C[C@@H](NS(=O)(=O)c2cccc(OC)c2)[C@@H](CO)O1 | -5.98% (inactive)
O=C(NCCN1CCOCC1)C1CCN(S(=O)(=O)c2ccccc2)CC1 | 0.358% (inactive)
COc1ccc(S(=O)(=O)N2CCOCC2)cc1NC(=O)COc1ccccc1 | 6.58% (inactive)
Clc1cc(NC2CCCCC2)ncn1 | 35.9% (inactive)
O=C1N(c2ccc(Cl)cc2)C(c2ccc(Cl)cc2)N2CCCN12 (configuration not stated) | -5.15% (inactive)
CC1Cc2[nH][nH]c(=O)c2C(C2CCCC2)O1 (configuration not stated) | 16.7% (inactive)
Cc1[nH]c2ccccc2c1C(=O)c1cc([C@H](NC(=O)OC(C)(C)C)C(C)C)sc1N | -6.92% (inactive)
CCC(C(=O)OCCN(CC)CC)c1ccccc1 (configuration not stated) | -16.3% (inactive)

Structure (SMILES) | activity change
CC1CCN(C(=O)COC(=O)CCC(=O)c2cccs2)CC1 | 5.83% (inactive)
CC(NC(=S)Nc1ccccc1)C1COc2ccccc2O1 (configuration not stated) | -4.51% (inactive)
Cc1ccc(C2Nc3ccccc3C(=O)N2CCN2CCNC2=O)cc1 (configuration not stated) | 10.9% (inactive)
CSc1ccc(CN2CCC2(C)C(=O)Nc2ccc(C)c(O)c2)cc1 (configuration not stated) | -13.3% (inactive)
CC[C@]1(c2ccccc2OC)C(=O)N(C(=O)OC)N1C(=O)OC | -76.7% (active)
COc1ccc2c(c1)C(=O)CC(c1ccccc1)O2 (configuration not stated) | -12.1% (inactive)
O=c1c2ccccc2ncn1CCc1ccncc1 | -6.13% (inactive)
CCc1ccccc1NC1c2ccccc2C(=O)N1c1cccnc1 (configuration not stated) | 0% (inactive)
CC1Cc2[nH][nH]c(=O)c2C(C2CC2)O1 (configuration not stated) | -5% (inactive)
CCCCN1CC(N2CCN(Cc3cccc(C)c3)CC2)CS1(=O)=O (configuration not stated) | -1.82% (inactive)
COc1ccc(-c2ccc(CN3C(C(C)C)C(=O)N(Cc4cn(CC5CCCCC5)nn4)CCS3(=O)=O)cc2)cn1 (configuration not stated) | -2.84% (inactive)
Cc1cc(C)c(C=NNc2nc3c([nH]2)c(=O)n(C)c(=O)n3C)c(C)c1 | -9.11% (inactive)
O=C1C(Cl)=C(Oc2ccccc2)C(=O)c2ccccc21 | -18% (inactive)
CCNC(=O)C1CCCN(C(=O)c2ccc(OC)cc2OC)CC1 (configuration not stated) | 5.59% (inactive)
CCn1c(SCC(=O)Nc2ccc(Br)cc2)nc2sc3c(c2c1=O)CCN(C)C3 | -54.3% (active)
CCn1c(=O)c2ccccc2n(CC(=O)N2CCCc3ccccc32)c1=O | -0.244% (inactive)
Cc1csc(SCC(=O)Nc2ccc(C)c(S(=O)(=O)N(C)C)c2)n1 | 42.7% (inactive)
CC1CCN(C2=NC(=O)/C(=C/c3cn[nH]c3-c3ccccc3)S2)CC1 | -59.2% (active)
COc1ccc(CC(N)c2csc(NC(=O)Nc3ccc(C(C)C)cc3)n2)cc1 (configuration not stated) | -108% (active)
COc1ccccc1C(=O)NC(CCSC)C(=O)N1CCN(C(C)=O)CC1 (configuration not stated) | -2.96% (inactive)
CCOC(=O)[C@]12CCCC=C1N(CCC1=CCCCC1)C(=O)[C@H](CC(=O)N1CCCCC1)C2 | 19.5% (inactive)
